Assay [1] deals with Aldehyde dehydrogenase, mitochondrial (Homo sapiens) (UniProt P05091). In words: qHTS for Inhibitors of the Aldehyde Dehydrogenase Family (ALDH2) Primary screen (AID 2061308). Also: nearly all actives have a fitted effect of over 55% in size. As to conditions: ALDH2 enzyme inhibition qHTS, 1536-well; series mostly up to 56 µM. A general note: qHTS replaces the single test concentration by a dilution series.
The target in assay [2] is Retinaldehyde dehydrogenase 3 (Homo sapiens) (UniProt P47895). In words: qHTS for Inhibitors of the Aldehyde Dehydrogenase Family (ALDH1A3) Primary screen (AID 2061315). The note with it: ALDH inhibition qHTS; series mostly up to 56 µM.

Results filed as inconclusive are left out. A call without a number means that no potency is given here. Activity calls are given as the source filed them. Calls follow the shape of the dose curve; as a rule, active = well fitted curve in the direction sought with a large enough effect; inconclusive = small, poorly fitted or top-dose-only effect, or another doubt; inactive = no such curve, though single readings can be large; an effect the other way counts as inactive or inconclusive.

On to `Cn1nnnc1Sc1ncnc2scc(-c3cccc(F)c3)c12`, for which the Potency entry in assay [1] and in assay [2] was “inactive” throughout.
Regarding `Cc1cc(-c2nnc3n2CCCCC3)c(C)n1-c1ccc(C(F)(F)F)cc1`, the Potency entry in assay [1] and in assay [2] was “inactive” in each case.
For `O=C(O)c1ccc(O)c2ncccc12`, the Potency result in assay [1] and in assay [2] was “inactive” in each case.
Turning to `Cc1ccc(NC(=O)c2ccncc2NS(=O)(=O)c2ccc(C)cc2)cc1`, the Potency result in assay [1] and in assay [2] was “inactive” each time.
As to `COc1cccc(C2c3c(ncn(-c4cccnc4)c3=N)Oc3ccc4ccccc4c32)c1` (configuration not stated), the Potency entry in assay [1] and in assay [2] was “inactive” in each case.
Regarding `Cc1cnc(-c2ccccc2C(C)C)nc1NCC1CCN(c2cnccn2)CC1`, the Potency result in assay [1] and in assay [2] was “inactive” each time.
Regarding `O=C(OCC#CCSc1nnc(-c2cccc3ccccc23)o1)C1CCCC1`, the Potency entry in assay [1] and in assay [2] was “inactive” in each case.
For the compound `CC/C=C/CC1=C(CCCCC(CCC(=O)O)OC(C)=O)CCC1=O` (configuration not stated), the Potency entry in assay [1] and in assay [2] was “inactive” in each case.
For the compound `COc1cccc(-c2nnc3n2N=C(c2ccc(OC)cc2OC)CS3)c1`, the Potency entry in assay [1] and in assay [2] was “inactive” throughout.
On to `Cc1cnc(-c2ccccc2C(C)C)nc1NCc1cccnc1`, for which the Potency result in assay [1] and in assay [2] was “inactive” each time.
In the case of `c1ccc(-c2cnc(Nc3ccc(OCCN4CCCC4)cc3)s2)cc1`, the Potency entry in assay [1] and in assay [2] was “inactive” in each case.
For the compound `Cn1c2cc(Br)sc2c2cnn(Cc3ccc(F)cc3)c(=O)c21`, the Potency result in assay [1] and in assay [2] was “inactive” each time.
Regarding `COc1ccc(OC)c(NC(=O)C(OC(=O)CNC(=O)c2ccccc2)c2ccccc2)c1` (configuration not stated), the Potency entry in assay [1] and in assay [2] was “inactive” each time.
As to `Cc1ccc(OCCn2c(CCNC(=O)NC3CCCCC3)nc3ccccc32)cc1`, the Potency result in assay [1] and in assay [2] was “inactive” in each case.
In the case of `Fc1cc(Nc2nc(-c3ccncc3)nc3ccccc23)ccc1-c1cccc(C(F)(F)F)c1`, the Potency result in assay [1] and in assay [2] was “inactive” throughout.
`Cc1nc(NCc2ccccc2)c2nc(-c3ccccc3)n(CCCN3CCOCC3)c2n1`: the Potency result in assay [1] and in assay [2] was “inactive” throughout.

The record behind these values is PubChem BioAssay (NCATS).
